Assay results as given in PubChem BioAssay (NCATS).
Results filed as inconclusive are left out. Entries that show only a call come without a potency. Active and inactive are the calls of the source. The call rests on the fitted dose curve; in most records, active means well fitted inhibition curve with a large enough effect; inconclusive means small, poorly fitted or top-dose-only effect; inactive means flat fitted curve, though single readings scatter. Peptide text beside a SMILES is read from it.

System: TAB113
Assay: qHTS profiling for inhibitors of Plasmodium falciparum proliferation (AID 504749); further: nearly all actives have a fitted effect of over 60% in size
Settings: P. falciparum in erythrocytes, SYBR Green DNA, 72 h; series mostly up to 12.8 µM
Procedure, shortened: (§1)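 Three-day growth assay of blood-stage parasites in erythrocytes (0.3% parasitemia, 2.5% hematocrit) at 37 C, 5% CO2, quantified by SYBR Green DNA staining after overnight detergent lysis.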
Potency means the concentration at half of the fitted maximal effect.

Row | Structure (SMILES) | Potency
1 | C[C@]1(c2ccccc2)OC(C(=O)O)=CC1=O | inactive
2 | OCC1OC([S-])[C@H](O)C(O)C1O.[Au+] (some centres not stated) | inactive
3 | COC(=O)N/N=C/C1=C[N+](=O)c2ccccc2[N+]1=O | inactive
4 | CN1CC(=O)N=C1N | inactive
5 | CNC1CC(N)[C@H](O)[C@@H](O[C@@H]2OC(CO)C3OC4(OC(C(N)CO)C(O)C(O)C4O)O[C@@H]3[C@H]2O)C1O (some centres not stated) | inactive
6 | COC1C=CO[C@@]2(C)Oc3c(C)c(O)c4c(O)c(c(C=NN5CCN(C)CC5)c(O)c4c3C2=O)NC(=O)/C(C)=C\C=CC(C)C(O)[C@@H](C)C(O)C(C)[C@H](OC(C)=O)C1C (some centres not stated) | 0.316 µM (active)
7 | CC(=O)N[C@@H]1C(O)OC(CO)C(O)C1O (some centres not stated) | inactive
8 | CCC(CCC(C)C1CCC2C3CC=C4CC(O)CC[C@@]4(C)C3CC[C@@]12C)C(C)C (some centres not stated) | inactive
9 | O=C1OC(CO)C(O)C(O)C1O (configuration not stated) | inactive
10 | COc1ccc(CC(N)C(=O)NC2C(CO)OC(n3cnc4c(N(C)C)ncnc43)C2O)cc1 (configuration not stated) | 1 µM (active)
11 | CCCC(=O)O[C@]1(C(=O)CO)CCC2[C@@H]3CCC4=CC(=O)CC[C@]4(C)C3C(O)C[C@]21C (some centres not stated) | inactive
12 | COC(=O)C(Cc1ccccc1)NC(=O)C(N)CC(=O)O (stereo not drawn) (H-Asp-Phe-OMe; configuration not given here) | inactive
13 | CC[C@@]12CCCN3CCc4c(n(c5ccccc45)[C@](O)(C(=O)OC)C1)C32 (some centres not stated) | inactive
14 | CC1(C)SC2C(N3C(=O)C(c4ccccc4)NC3(C)C)C(=O)N2C1C(=O)O (configuration not stated) | inactive
15 | CC1CCC(C(C)C)C(=O)C1 (configuration not stated) | inactive
16 | CC(=O)N[C@H](CC(C)C)C(=O)O | inactive
17 | CC(C)C1CCC(C(=O)NC(Cc2ccccc2)C(=O)O)CC1 (configuration not stated) | inactive
18 | COc1ccc2cc1Oc1ccc(cc1)CC1c3c(cc4c(c3Oc3cc5c(cc3OC)CCN(C)C5C2)OCO4)CCN1C (configuration not stated) | 7.08 µM (active)
19 | CNC1C(OC2C(O[C@@H]3C(O)C(O)[C@@H](N=C(N)N)C(O)C3N=C(N)N)OC(C)[C@@]2(O)CO)OC(CO)C(O)C1O (some centres not stated) | inactive
20 | CC1C2CCC3C4CC=C5CC(N(C)C)CC[C@@]5(C)C4CC[C@@]32CN1C (some centres not stated) | inactive
21 | C[C@]12C=CC(=O)C=C1CCC1C2C(O)C[C@]2(C)C1CC[C@]2(O)C(=O)CO (some centres not stated) | inactive
22 | COc1ccc2c(c1)N(C[C@@H](C)CN(C)C)c1ccccc1S2 | inactive
23 | CCOC(=O)C1=CC(OC(CC)CC)C(NC(C)=O)C(N)C1 (configuration not stated) | inactive
24 | CN(C)CCc1c[nH]c2ccc(CC3COC(=O)N3)cc12 (configuration not stated) | inactive
25 | NCC1CCC(N)C(O[C@@H]2C(O)[C@H](O[C@H]3OC(CO)C(O)C(N)C3O)[C@@H](N)C[C@H]2N)O1 (some centres not stated) | inactive
26 | OCC1O[C@H](OC2C(CO)O[C@@](O)(CO)C2O)C(O)C(O)C1O (some centres not stated) | inactive
27 | CC1(C)OC2CO[C@]3(COS(N)(=O)=O)OC(C)(C)OC3C2O1 (some centres not stated) | inactive
28 | CC(=O)OC1CCC2C3CCc4cc(O)ccc4C3CCC12C (configuration not stated) | inactive
29 | CN(C)CCCOC1C(C(O)CO)OC2OC(C)(C)O[C@@H]21 (some centres not stated) | inactive
30 | COc1cc(C2c3cc4c(cc3C(O[C@@H]3OC5COC(c6cccs6)OC5C(O)C3O)C3COC(=O)C23)OCO4)cc(OC)c1O (some centres not stated) | 2.24 µM (active)

System: TAB165
Assay: as above
Settings: P. falciparum in erythrocytes, SYBR Green DNA, 72 h; series mostly up to 12.8 µM
Procedure, shortened: as §1

Row | Structure (SMILES) | Potency
31 | CCC(C)C(=O)OC1CCC=C2C=CC(C)C(CCC3CC(O)CC(=O)O3)[C@@H]21 (some centres not stated) | inactive
32 | C[C@]1(c2ccccc2)OC(C(=O)O)=CC1=O | inactive
33 | OCC1OC([S-])[C@H](O)C(O)C1O.[Au+] (some centres not stated) | inactive
34 | COC(=O)N/N=C/C1=C[N+](=O)c2ccccc2[N+]1=O | inactive
35 | CN1CC(=O)N=C1N | inactive
36 | CNC1CC(N)[C@H](O)[C@@H](O[C@@H]2OC(CO)C3OC4(OC(C(N)CO)C(O)C(O)C4O)O[C@@H]3[C@H]2O)C1O (some centres not stated) | inactive
37 | COC1C=CO[C@@]2(C)Oc3c(C)c(O)c4c(O)c(c(C=NN5CCN(C)CC5)c(O)c4c3C2=O)NC(=O)/C(C)=C\C=CC(C)C(O)[C@@H](C)C(O)C(C)[C@H](OC(C)=O)C1C (some centres not stated) | 0.141 µM (active)
38 | CC(=O)N[C@@H]1C(O)OC(CO)C(O)C1O (some centres not stated) | inactive
39 | CCC(CCC(C)C1CCC2C3CC=C4CC(O)CC[C@@]4(C)C3CC[C@@]12C)C(C)C (some centres not stated) | inactive
40 | O=C1OC(CO)C(O)C(O)C1O (configuration not stated) | inactive
41 | COc1ccc(CC(N)C(=O)NC2C(CO)OC(n3cnc4c(N(C)C)ncnc43)C2O)cc1 (configuration not stated) | 0.794 µM (active)
42 | CCCC(=O)O[C@]1(C(=O)CO)CCC2[C@@H]3CCC4=CC(=O)CC[C@]4(C)C3C(O)C[C@]21C (some centres not stated) | inactive
43 | COC(=O)C(Cc1ccccc1)NC(=O)C(N)CC(=O)O (stereo not drawn) (H-Asp-Phe-OMe; configuration not given here) | inactive
44 | CC[C@@]12CCCN3CCc4c(n(c5ccccc45)[C@](O)(C(=O)OC)C1)C32 (some centres not stated) | inactive
45 | CC1(C)SC2C(N3C(=O)C(c4ccccc4)NC3(C)C)C(=O)N2C1C(=O)O (configuration not stated) | inactive
46 | CC1CCC(C(C)C)C(=O)C1 (configuration not stated) | inactive

Row | Structure (SMILES) | Potency
47 | CC(=O)N[C@H](CC(C)C)C(=O)O | inactive
48 | CC(C)C1CCC(C(=O)NC(Cc2ccccc2)C(=O)O)CC1 (configuration not stated) | inactive
49 | COc1ccc2cc(C(C)CO)ccc2c1 (configuration not stated) | inactive
50 | COc1ccc2cc1Oc1ccc(cc1)CC1c3c(cc4c(c3Oc3cc5c(cc3OC)CCN(C)C5C2)OCO4)CCN1C (configuration not stated) | 3.98 µM (active)
51 | CNC1C(OC2C(O[C@@H]3C(O)C(O)[C@@H](N=C(N)N)C(O)C3N=C(N)N)OC(C)[C@@]2(O)CO)OC(CO)C(O)C1O (some centres not stated) | inactive
52 | CC1C2CCC3C4CC=C5CC(N(C)C)CC[C@@]5(C)C4CC[C@@]32CN1C (some centres not stated) | inactive
53 | C[C@]12C=CC(=O)C=C1CCC1C2C(O)C[C@]2(C)C1CC[C@]2(O)C(=O)CO (some centres not stated) | inactive
54 | COc1ccc2c(c1)N(C[C@@H](C)CN(C)C)c1ccccc1S2 | inactive
55 | CCOC(=O)C1=CC(OC(CC)CC)C(NC(C)=O)C(N)C1 (configuration not stated) | inactive
56 | CN(C)CCc1c[nH]c2ccc(CC3COC(=O)N3)cc12 (configuration not stated) | inactive
57 | NCC1CCC(N)C(O[C@@H]2C(O)[C@H](O[C@H]3OC(CO)C(O)C(N)C3O)[C@@H](N)C[C@H]2N)O1 (some centres not stated) | inactive
58 | OCC1O[C@H](OC2C(CO)O[C@@](O)(CO)C2O)C(O)C(O)C1O (some centres not stated) | inactive
59 | CC1(C)OC2CO[C@]3(COS(N)(=O)=O)OC(C)(C)OC3C2O1 (some centres not stated) | inactive
60 | CC(=O)OC1CCC2C3CCc4cc(O)ccc4C3CCC12C (configuration not stated) | inactive
61 | CN(C)CCCOC1C(C(O)CO)OC2OC(C)(C)O[C@@H]21 (some centres not stated) | inactive
62 | COc1cc(C2c3cc4c(cc3C(O[C@@H]3OC5COC(c6cccs6)OC5C(O)C3O)C3COC(=O)C23)OCO4)cc(OC)c1O (some centres not stated) | 1.41 µM (active)
